VP16 counter – counter-screen for ROR gamma inhibitors: Gal4-VP16 reporter; Drosophila S2 Gal4-VP16 UAS-luciferase, luminescence, 20 h; Potency, µM (titrated, usually from 53.6 µM), for inactives: at the top dose activity, negative = inhibition, hits mostly inhibitors; 3.5% of 310,000 active;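 also: Gal4-VP16 expression switched on by copper sulfate through the metallothionein promoter; potency is read from the fitted curve at half-maximal effect; nearly all actives have a fitted effect of over 50% in size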
TDP1 cell CPT – DT40-hTDP1 cell growth loss with CPT; chicken DT40 Tdp1-/-;hTDP1 cells + 20 nM CPT, ATP luminescence, 48 h; Potency, µM (doses to about 46.2 µM), for the others: top-dose activity change, negative = growth inhibition, usual class: inhibitors; 12% of 420,000 active; also: potency is read from the fitted curve at half-maximal effect; nearly all actives have a fitted effect of over 55% in size
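Cell growth measured by CellTiter-Glo luminescence after a minimum 48 h, 37 C compound exposure with 20 nM CPT in Tdp1-knockout DT40 cells stably expressing hTDP1, seeded 400/well; qHTS titration format.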
LDHA block – LDHA (human) enzyme inhibition; P00338; purified LDHA, NADH/diaphorase-resazurin fluorescence; active compounds read low; activity change, % (values are at about 110 or 230 µM); 0.15% of 480,000 active; AID 1347041; in the data active = activity change below about -30%; inconclusive = mostly about -25% to -30%;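 also: plate controls were DMSO wells for no effect and wells without enzyme for full effect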
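Enzyme activity of human lactate dehydrogenase 5 (2 nM; 0.06 mM NADH, 0.2 mM pyruvate, 5 min, RT) is measured via a resazurin/diaphorase fluorescence readout of residual NADH.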
IL1B secr inh – inflammasome signaling inhibition, IL-1 beta readout. THP-1 LPS/ATP IL-1B secretion, AlphaLISA, 16 h; active compounds read low. activity change, % at 57.5 µM. 4.7% of 360,000 active. AID 743279; in the data active = activity change below about -50%; inconclusive = mostly about -30% to -49%
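Secreted IL-1B measured by AlphaLISA bead assay after 16 h compound exposure of THP-1 cells; compounds (final up to 57.5 uM) added 1 h before LPS (250 ng/mL) and ATP (1.25 mM) stimulation; lower signal means less secretion.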
RORg inh – ROR gamma (mouse) transcription inhibition; P51450; Drosophila S2 Gal4-RORgamma UAS-luciferase reporter, 20 h; Potency, µM (titrated, usually from 53.6 µM), for the others: at the highest dose activity change, negative = inhibition, hits mostly inhibitors; 5.4% of 310,000 active; AID 2551; also: potency is read from the fitted curve at half-maximal effect; nearly all actives have a fitted effect of over 60% in size
Target sequence (P51450 whole entry, looked up, the tested form may be a part): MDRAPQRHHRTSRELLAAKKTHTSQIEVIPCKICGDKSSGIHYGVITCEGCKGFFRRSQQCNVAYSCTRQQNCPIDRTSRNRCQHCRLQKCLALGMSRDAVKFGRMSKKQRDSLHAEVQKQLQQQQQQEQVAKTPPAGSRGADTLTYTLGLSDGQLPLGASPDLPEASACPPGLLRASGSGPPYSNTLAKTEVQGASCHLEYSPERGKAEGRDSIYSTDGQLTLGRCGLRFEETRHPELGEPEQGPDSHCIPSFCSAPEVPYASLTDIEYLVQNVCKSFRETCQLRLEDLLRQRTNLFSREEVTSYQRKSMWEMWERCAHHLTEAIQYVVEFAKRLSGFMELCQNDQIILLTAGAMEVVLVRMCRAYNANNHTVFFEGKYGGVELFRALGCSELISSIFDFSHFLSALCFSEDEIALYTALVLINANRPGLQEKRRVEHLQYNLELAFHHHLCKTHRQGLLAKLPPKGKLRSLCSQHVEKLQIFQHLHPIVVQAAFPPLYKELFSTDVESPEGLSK
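Drosophila Schneider cells stably carrying a metallothionein-driven Gal4 DBD–ROR gamma fusion and a UAS-Photinus luciferase reporter were exposed to compound for 1 hr, then induced with copper sulfate (700 uM final) for 20 hr at ambient temperature before luminescence reading.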
TDP1 cell noCPT – qHTS for Inhibitors of human tyrosyl-DNA phosphodiesterase 1 (TDP1): qHTS in cells in absence of CPT; DT40 Tdp1-/- hTDP1 cells, no CPT, ATP luminescence, 48 h; Potency, µM (doses to about 46.2 µM), inactives show at the top dose activity change, negative = growth inhibition, most hits filed as inhibitors; 15% of 420,000 active; also: potency is read from the fitted curve at half-maximal effect; nearly all actives have a fitted effect of over 55% in size
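No-CPT arm: Tdp1-/-;hTDP1 DT40 cells (400/well) plus compounds, incubated ≥48 hr at 37 °C. Readout CellTiter-Glo luminescence.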
* = called active by the depositor; ? = inconclusive; / = not tested or not shown; [ ] = another dose, or the depositor's remark. This is a sample that favours compounds with a hit; in the whole collection about 18% have one here. Unless noted, calls follow the shape of the dose curve; as a rule, active = well fitted curve in the direction sought with a large enough effect; inconclusive = small, poorly fitted or top-dose-only effect, or another doubt; inactive = no such curve, though single readings can be large; an effect the other way counts as inactive or inconclusive. Unless noted, % is scaled to controls: 0 for no effect and ±100 for the full control effect.

SMILES	VP16 counter	TDP1 cell CPT	LDHA block	IL1B secr inh	RORg inh	TDP1 cell noCPT
Cc1cc(Br)cn2c(Cc3cccc(Cl)c3)c(-c3ccco3)nc12	/	?	4	-2	/	21µM*
COc1ccc(NC(=O)CN2CCC(C(=O)c3ccc(C)cc3)CC2)c(OC)c1	-4%	?	0	13	?	?
COC(=O)C1=C(C)NC(=O)C1(NC(=O)c1ccco1)C(F)(F)F (stereo unspecified)	/	/	-7	/	/	/
CNC(=O)c1ccccc1NC(=O)c1cccc(S(=O)(=O)N2CCCCC2)c1	3%	13%	-8	10	19%	-8%
CCN(Cc1ccccc1)CC(O)COCc1ccc(OC)c(OC)c1 (stereo unspecified)	/	/	2	/	/	/
CCc1nc2c(OCc3c(C)noc3C)cccn2c1N(C)C(=O)c1ccccc1F	/	-12%	-7	74	/	-13%
Cc1nc(CNS(=O)(=O)c2ccc3c(c2)CCCC3)cs1	-8%	16µM*	3	17	-9%	?
N#Cc1cccc(NC(=O)CCC(=O)c2ccc3c(c2)CCC3)c1	/	/	20	/	/	/
Cc1nc2nc(NCc3ccc(Cl)cc3)[nH]n2c(=O)c1CCO	/	/	0	/	/	/
COc1cccc(NC(=O)C2CC(=O)n3cnnc3S2)c1 (stereo unspecified)	?	2.9µM*	0	4	?	5.2µM*
CC1Cc2nc(SCC(=O)N3CCCCC3)n(C)c(=O)c2S1 (stereo unspecified)	/	-4%	-3	4	/	?
Cc1cccc2cc(CN(Cc3ccccc3)C(=O)C(C)C)c(=O)[nH]c12	/	/	-2	/	/	/
CCCCCCCCNCCS(=O)(=O)NCc1ccccc1	/	?	1	-52*	/	16µM*
CCCCC[C@@H](C)N1C[C@H](COCc2ccccc2)Oc2cc(N3CCC[C@H]3COC)ccc2S1(=O)=O	/	5.8µM*	-6	2	/	6.5µM*
COc1cc(OC)cc(C(=O)NNc2nc3cc4c(cc3s2)OCO4)c1	13µM*	-3%	2	-27	4.5µM*	-1%
CC(C)CCn1c(SCc2ccc(F)cc2)nc2c1c(=O)[nH]c(=O)n2C	/	/	8	/	/	/
C=CCn1c(SCCCc2ccccc2)nc2c1c(=O)n(C)c(=O)n2C	/	/	0	/	/	/
Cn1cnc([N+](=O)[O-])c1	/	/	0	/	/	/
CC1Sc2ccc(S(=O)(=O)N3CCC(C(=O)N(C)Cc4ccco4)CC3)cc2NC1=O (stereo unspecified)	-8%	15µM*	0	-12	?	?
COc1ccccc1N1CCN(C(=O)c2cnc(N3CCCCC3)c3ccccc23)CC1	/	4.6µM*	-8	/	/	3.7µM*
C=CC[C@H](CC(=O)NCCO)C(=O)N[C@@H](COC(=O)[C@@H](CC=C)Cc1ccc(F)cc1)Cc1ccccc1	/	21µM*	1	-7	/	?
Cc1cc(NC2=CC(=O)C(=O)c3ccccc32)no1	/	6.5µM*	36	-101*	/	12µM*
CC(=O)OC[C@@H]1CN(Cc2ccccc2)C[C@H](n2cnc3c(Nc4ccccc4)ncnc32)O1	/	?	0	-1	/	?
CCOC(=O)c1cc([N+](=O)[O-])c([N+](=O)[O-])cc1NC(C)=O	3.2µM*	?	23	-81*	5µM*	0.92µM*
CCOC(=O)C1CCCN(Cc2nc3ccc([N+](=O)[O-])cc3c(=O)n2-c2ccc(OC)cc2OC)C1 (stereo unspecified)	-12%	16µM*	-2	62	-20%	23µM*
SMILES	VP16 counter	TDP1 cell CPT	LDHA block	IL1B secr inh	RORg inh	TDP1 cell noCPT
CCc1ccc(S(=O)(=O)/N=C2\C=C(Nc3ccc(O)cc3)C(=O)c3ccccc32)cc1	11µM*	4.1µM*	37	-103*	10µM*	3.3µM*
CCCCN1C(Nc2ccccc2)=NC[C@@H]1Cc1ccccc1	/	23µM*	1	-15	/	?
CN(C)CCCNC(=O)c1cc(-c2ccccc2)nc2ccccc12	/	/	4	/	/	/
O=C(Nc1cccc(/C=C/c2ccccn2)c1)c1ccc(-n2cncn2)c([N+](=O)[O-])c1	/	16µM*	-2	-76*	/	6.5µM*
CCOc1ccc(/C=C/c2nc(C#N)c(NCc3ccc(F)cc3)o2)cc1	/	/	-13	/	/	/
COc1ccccc1/C=C/C(=O)C(C#N)c1ccc(C(F)(F)F)cn1 (stereo unspecified)	/	/	-2	/	/	/
CCn1c(=O)cc(SCC(=O)NCc2cccc(Cl)c2)c2ccccc21	/	?	-1	/	/	9.2µM*
CCC(=O)NC(=S)N1CCN(c2ccc([N+](=O)[O-])cc2Cl)CC1	16µM*	?	-6	-6	4µM*	?
COc1ccc(N(CC(=O)Nc2cccc(N(C)S(C)(=O)=O)c2)S(=O)(=O)c2ccc(F)cc2)cc1	-2%	16µM*	2	-18	14%	?
CCOC(=O)c1ccc(NC(=S)NCCC2=CCCCC2)cc1	3.2µM*	29µM*	-1	28	2.8µM*	21µM*
Cc1ccccc1/C=C/c1nc2ccccc2c(=O)n1Cc1ccccc1	2%	2%	-7	-3	23%	-2%
O=C(Nc1ccc(N2CCCCCC2)c(C(=O)O)c1)c1ccccc1Cl	/	/	1	/	/	/
NC(=S)N/N=C/c1cccc(Cl)c1	/	/	-3	/	/	/
N#CCCc1nc2ccccc2s1	/	/	3	/	/	/
O=C(CSc1ncnc2c1cnn2-c1ccccc1)Nc1ccc2c(c1)OCO2	-6%	-58%	-1	-5	13%	-49%
Cc1noc(C)c1CSCC(=O)Nc1nc2c(F)cc(F)cc2s1	/	?	-3	-2	/	23µM*
CC(C)(C)NC(=O)Cn1c(SCC(N)=O)nc2ccccc21	1%	26µM*	1	-1	0%	?
O=C(NC(NCc1cccnc1)C(Cl)(Cl)Cl)c1cccc2ccccc12 (stereo unspecified)	5%	?	-2	16	7%	15µM*
Cn1nc(C(=O)OCc2nc(-c3ccccc3)no2)c2ccccc21	/	/	-3	/	/	/

Compound activity deposited in PubChem BioAssay by National Center for Advancing Translational Sciences (NCATS).
